PubChem BioAssay (EPA / NIEHS)
Values joined by “and” are separate entries in the source; they are usually repeats but may differ in a detail not shown here. Equal entries are not always repeated. Active and inactive are the calls of the source. How the source made its calls: active means hit-call score of the fitted dose curve at least 0.9, where 1 is the maximum; inactive means score below 0.9.

Read-out: Monocyte Chemoattractant Protein-1 (MCP1), CCL2 (gene 6347)
Experiment: BSK_hDFCGF_MCP1: BioMAP Diversity Plus: hDFCGF Assay for Monocyte Chemoattractant Protein-1 (MCP1) Biomarker Activity (AID 2284285)
Settings: primary human foreskin fibroblasts
Experimental: BSK_hDFCGF is a cell-based, multiplexed-readout assay that uses foreskin fibroblast, a human skin primary cell, with measurements taken at 24 hours after chemical dosing in a 96-well plate.BSK_hDFCGF_MCP1 is an assay component measured in the BSK_hDFCGF assay. It measures MCP-1 antibody related to regulation of gene expression using ELISA technology.Data from the assay component BSK_hDFCGF_MCP1 was analyzed at the endpoint, BSK_hDFCGF_MCP1, in the positive analysis fitting direction relative to DMSO as the negative control and baseline of activity. Using a type of binding reporter, gain or loss-of-signal activity can be used to understand protein changes. To generalize the intended target to other relatable targets, this assay endpoint is annotated to the 'cytokine' intended target family, where the subfamily is 'chemotactic factor'.
The levels of cell surface (or secreted, indicated by the prefix "s") biomarker endpoints were measured by ELISA. Overt cytotoxicity to cells in confluent adherent cultures (all systems other than the BT system) was assessed by measuring total protein levels using sulforhodamine B (SRB) staining in parallel cultures at the time of biomarker measurements, indicated as SRB endpoints. For proliferation assays for adherent cell types, individual cell types are cultured at sub-confluence and relative cell numbers quantified by SRB staining at time points optimized for each system (48 h: 3C and CASM3C systems; 72 h: BT and HDF3CGF systems; 96 h: SAg system). SRB was performed by staining cells with 0.1% SRB after fixation with 10% TCA and reading wells at 560 nm.Viability and proliferation of PBMC (T cells) was quantified by Alamar Blue reduction for the SAg and BT systems. For PBMC viability (referred to as PBMC Cytotoxicity within the assay endpoint names), cells were plated (75,000/well in a 96-well plate) and then chemical samples added for 1 h before addition of activators, SEB and TSST-1 (20 ng/mL final concentration each). Cells were incubated for 90 h. Then, Alamar Blue (20 uL/well) (Invitrogen, Cat DAL1100) was added for 6 h, and the plates were read with a fluorescence microplate reader at 546/580 nm (excitation/emission). For PBMC proliferation, cells were plated and activated as above but incubated for only 16 h prior to addition of Alamar Blue. Plates were read after 6 h.

Row | Compound | outcome | AC50
1 | CC(=O)c1ccc(C)cc1 | inactive | –
2 | C=C(C)C(=O)OCCC(F)(F)C(F)(F)C(F)(F)C(F)(F)C(F)(F)C(F)(F)C(F)(F)C(F)(F)F | inactive | –
3 | O=C(O)C(F)(F)C(F)(F)C(F)(F)C(F)(F)C(F)(F)C(F)(F)C(F)(F)C(F)F | inactive | –
4 | c1ccc(OCCOc2ccccc2)cc1 | inactive | –
5 | O=S(=O)(O)C(F)(F)C(F)(F)OC(F)(F)C(F)(F)F | inactive | –
6 | OCC(F)(OC(F)(F)C(F)(OC(F)(F)C(F)(F)C(F)(F)F)C(F)(F)F)C(F)(F)F (stereo not drawn) | – | 4.79 µM (active) and 2.83 µM (active)
7 | C=C(F)C(=O)OC(C(F)(F)F)C(F)(F)F | inactive | –
8 | CCCO[Si](OCCC)(OCCC)OCCC | inactive | –
9 | O=C(O)C(F)(F)OC(F)(F)C(F)(F)OC(F)(F)C(F)(F)C(F)(F)C(F)(F)F | inactive | –
10 | CCCCN(CCO)CCO | inactive | –
11 | CC(C)(CO)CO | inactive | –
12 | CCn1cc(C(=O)O)c(=O)c2ccc(C)nc21 | inactive | –
13 | CC(C)CCCC(C)(C)O | inactive | –
